Holding throughout (experiment): BK channel mutant inhibitors and activators – cell-based, U2OS BacMam, thallium flux, beta subunits, selectivity assay, profiling panel (AID 1259406);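 note: initial slope of Thallos dye fluorescence rise after thallium is added; log ratio against the mean of 0.3% DMSO vehicle wells on the same plate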
The test system of assay [1] is F380Y/beta2Delta. As to conditions: U2OS BacMam BK variants, at 30 µM.
The subject of assay [2] is F380Y/beta4. As to conditions: U2OS BacMam BK variants, at 30 µM.
Assay [3] deals with Calcium-activated potassium channel subunit alpha-1 (Homo sapiens) + Leucine-rich repeat-containing protein 26 (Homo sapiens) (UniProt Q12791+Q2I0M4). As to conditions: U2OS BacMam BK variants, F380Y/Slo1WT/gamma1, at 30 µM.
In assay [4] the test system is R275C. The settings on record: U2OS BacMam BK variants, at 30 µM.
Assay [5] relates to R275C/beta1. The settings on record: U2OS BacMam BK variants, at 30 µM.
The subject of assay [6] is R275C/beta2Delta. As to conditions: U2OS BacMam BK variants, at 30 µM.
Assay [7] has as its system R275C/beta4. The settings on record: U2OS BacMam BK variants, at 30 µM.
The subject of assay [8] is R275C/Slo1WT/beta2. As to conditions: U2OS BacMam BK variants, at 30 µM.

Molecules are shown by their SMILES. “And” between values parts separate entries of the source, which are not always exact repeats. Equal entries are not always repeated. A number with no mark means an inactive call. The source made the active and inactive calls.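 Rule for the calls: active = thallium flux through the channel raised or lowered by more than 3 SD from vehicle-only wells, actives on both sides; inactive = the rest.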

Among the data in PubChem BioAssay are log fold change Tl+ flux values, retold here.

Calcium-activated potassium channel subunit alpha-1 (Homo sapiens) + Leucine-rich repeat-containing protein 26 (Homo sapiens), sequence (Q2I0M4 whole entry, looked up, one chain of several): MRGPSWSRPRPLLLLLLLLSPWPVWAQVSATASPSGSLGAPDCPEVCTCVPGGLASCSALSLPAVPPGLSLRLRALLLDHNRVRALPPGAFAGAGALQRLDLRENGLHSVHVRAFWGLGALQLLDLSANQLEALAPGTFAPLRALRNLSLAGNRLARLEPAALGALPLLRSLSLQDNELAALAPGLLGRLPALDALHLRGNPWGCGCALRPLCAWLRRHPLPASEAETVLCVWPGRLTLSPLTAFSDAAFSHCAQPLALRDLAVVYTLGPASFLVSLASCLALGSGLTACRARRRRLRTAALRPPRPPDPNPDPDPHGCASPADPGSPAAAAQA

For `CN1CCC(=C2c3ccccc3C=Cc3ccccc32)CC1`, the log fold change Tl+ flux is 0.14 (active) in assay [1]; 0.137 (active) in assay [2]; -0.0742 in assay [3]; -0.0182 in assay [4]; 0.194 (active) in assay [5]; 0.144 (active) in assay [6]. Further, the log fold change Tl+ flux was 0.0955 (active) in assay [7] and 0.0256 in assay [8].

`COC(=O)CCc1ccc(OCC(O)CNC(C)C)cc1` (stereo not given): the log fold change Tl+ flux in assay [1] was 0.0184; in assay [2], -0.0155; in assay [3], -0.00535; in assay [4], -0.0168; in assay [5] it was 0.0198; in assay [6], 0.0115. Besides, the log fold change Tl+ flux in assay [7] is 0.0115; in assay [8], 0.0231.

As to `Cc1c(O)cccc1C(=O)N[C@@H](CSc1ccccc1)[C@H](O)CN1C[C@H]2CCCC[C@H]2C[C@H]1C(=O)NC(C)(C)C`, the log fold change Tl+ flux in assay [1] was -0.0274; in assay [2], 0.0671; in assay [3], 0.0165; in assay [4], -0.105; in assay [5], 0.237 (active); in assay [6], -0.0795. Moreover, the log fold change Tl+ flux in assay [7] was -0.0349; in assay [8], -0.0218.

As for `CCc1nn(CCCN2CCN(c3cccc(Cl)c3)CC2)c(=O)n1CCOc1ccccc1`, the log fold change Tl+ flux is -0.507 (active) in assay [1]; -0.446 (active) in assay [2]; 0.00963 in assay [3]; -0.055 in assay [4]; 0.378 (active) in assay [5]; 0.156 (active) in assay [6]. In addition, the log fold change Tl+ flux in assay [7] was 0.207 (active); in assay [8], -0.00757.

With `C#C[C@]1(O)CC[C@H]2[C@@H]3[C@H](C)CC4=C(CCC(=O)C4)[C@H]3CC[C@@]21C`, the log fold change Tl+ flux in assay [1] is 0.02; in assay [2], 0.0383; in assay [3], 0.094 (active); in assay [4] it was -0.0625; in assay [5] it was 0.155 (active); in assay [6], 0.0649. The log fold change Tl+ flux in assay [7] is 0.0734; in assay [8] it was 0.0272.

In the case of `O=C1Nc2ccc(Cl)cc2[C@@](C#CC2CC2)(C(F)(F)F)O1`, the log fold change Tl+ flux is 0.0472 in assay [1]; 0.0723 in assay [2]; 0.0446 in assay [3]; -0.166 (active) in assay [4]; 0.275 (active) in assay [5]; 0.119 (active) in assay [6]. Besides, the log fold change Tl+ flux in assay [7] was 0.11 (active); in assay [8], -0.0224.

Regarding `Cc1nccn1CC1CCc2c(c3ccccc3n2C)C1=O` (stereo not given), the log fold change Tl+ flux was -0.00534 and 0.0144 in assay [1]; 0.0398 and -0.017 in assay [2]; -0.0199 and 0.0181 in assay [3]; -0.0259 and 0.0252 in assay [4]; -0.00728 and 0.00537 in assay [5]; -0.00652 and 0.0192 in assay [6]. Further, the log fold change Tl+ flux was -0.00238 and 0.0058 in assay [7]; 0.0288 and 0.00389 in assay [8].

Regarding `Oc1ccc(C2CNCCc3c2cc(O)c(O)c3Cl)cc1` (stereo not given), the log fold change Tl+ flux in assay [1] is 0.057; in assay [2], 0.0586; in assay [3] it was 0.0552; in assay [4] it was -0.0214; in assay [5] it was 0.0235; in assay [6], 0.0656. The results for the log fold change Tl+ flux in assay [7] and in assay [8] were 0.0211 and 0.0233, respectively.

As to `CNS(=O)(=O)Cc1ccc2[nH]cc(CCN(C)C)c2c1`, the log fold change Tl+ flux in assay [1] is 0.0184; in assay [2], 0.00469; in assay [3] it was -0.0149; in assay [4], 0.0314; in assay [5], -0.0158; in assay [6], 0.00098. The log fold change Tl+ flux in assay [7] was -0.0449; in assay [8], 0.0327.

As for `CC(C)c1ccc2oc3nc(N)c(C(=O)O)cc3c(=O)c2c1`, the log fold change Tl+ flux in assay [1] is 0.00122; in assay [2] it was 0.0364; in assay [3], 0.0473; in assay [4] it was -0.0223; in assay [5], -0.0119; in assay [6] it was 0.0807. In addition, the values for the log fold change Tl+ flux in assay [7] and in assay [8] were -0.00203 and 0.0208, respectively.

With `CCOC(=O)c1ncn2c1CN(C)C(=O)c1cc(F)ccc1-2`, the log fold change Tl+ flux in assay [1] is -0.0461; in assay [2], -0.0546; in assay [3], -0.0345; in assay [4] it was 0.00689; in assay [5], 0.00279; in assay [6], 0.0168. The log fold change Tl+ flux in assay [7] was 0.000313; in assay [8] it was 0.022.

Take `CN(C)CC/C=C1/c2ccccc2COc2ccc(CC(=O)O)cc21`: the log fold change Tl+ flux is 0.053 in assay [1]; 0.0784 in assay [2]; 0.00396 in assay [3]; -0.0501 in assay [4]; 0.0368 in assay [5]; 0.00503 in assay [6]. Besides, the figures for the log fold change Tl+ flux in assay [7] and in assay [8] were 0.0335 and 0.0239, respectively.

`COc1cc(C(=O)NS(=O)(=O)c2ccccc2C)ccc1Cc1cn(C)c2ccc(NC(=O)OC3CCCC3)cc12`: the log fold change Tl+ flux was 0.327 (active) in assay [1]; 0.428 (active) in assay [2]; 0.314 (active) in assay [3]; -0.0565 in assay [4]; 0.581 (active) in assay [5]; 0.38 (active) in assay [6]. Also, the results for the log fold change Tl+ flux in assay [7] and in assay [8] were 0.546 (active) and 0.0699, respectively.

As to `COc1cc2nc(N3CCN(C(=O)C4COc5ccccc5O4)CC3)nc(N)c2cc1OC` (stereo not given), the log fold change Tl+ flux in assay [1] was -0.269 (active); in assay [2] it was -0.235 (active); in assay [3], -0.00742; in assay [4], -0.0618; in assay [5], 0.0698; in assay [6] it was -0.0306. Moreover, the log fold change Tl+ flux in assay [7] was -0.0729; in assay [8], 0.00736.

Turning to `CN(CCOc1ccc(NS(C)(=O)=O)cc1)CCc1ccc(NS(C)(=O)=O)cc1`, the log fold change Tl+ flux in assay [1] was 0.0285; in assay [2], 0.0111; in assay [3] it was -0.0274; in assay [4], -0.101; in assay [5] it was 0.0214; in assay [6], -0.0483. Besides, the figures for the log fold change Tl+ flux in assay [7] and in assay [8] were -9.6e-05 and -0.00913, respectively.
